Compound activity deposited in PubChem by National Center for Advancing Translational Sciences (NCATS).
The list is not random: actives were taken first. Their share in the collection is about 18%.
LDHA block: LDHA (human) enzyme inhibition; P00338; purified LDHA, NADH/diaphorase-resazurin fluorescence; stronger effect = lower value; activity change, % (values are at about 110 or 230 µM); actives 0.15% (n = 480,000); AID 1347041; in the data active = activity change below about -30%; inconclusive = mostly about -25% to -30%;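 note: plate controls were DMSO wells for no effect and wells without enzyme for full effect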
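Human LDH5 at 2 nM final in Tris HCl pH 7.4 with 0.06 mM NADH and 0.2 mM pyruvate, reacted 5 minutes at room temperature. Remaining NADH coupled via diaphorase/resazurin; resorufin fluorescence read at 0 and 20 minutes, normalized to enzyme-free and DMSO wells.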
IL-1B inflam inh: blocks inflammasome-driven IL-1 beta release. THP-1 LPS/ATP IL-1B secretion, AlphaLISA, 16 h; stronger effect = lower value. activity change, % at 57.5 µM. actives 4.7% (n = 360,000); in the data active = activity change below about -50%; inconclusive = mostly about -30% to -49%
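Secreted IL-1B measured by AlphaLISA bead assay after 16 h compound exposure of THP-1 cells; compounds (final up to 57.5 uM) added 1 h before LPS (250 ng/mL) and ATP (1.25 mM) stimulation; lower signal means less secretion.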
DT40 TDP1 no CPT: qHTS for Inhibitors of human tyrosyl-DNA phosphodiesterase 1 (TDP1): qHTS in cells in absence of CPT; actives 15% (n = 420,000); Potency, µM (titrated, usually from 46.2 µM), for the others: at the top dose activity change, negative = growth inhibition, actives largely listed as inhibitors; DT40 Tdp1-/- hTDP1 cells, no CPT, ATP luminescence, 48 h; note: potency is the fitted concentration of half-maximal effect; nearly all actives have a fitted effect of over 55% in size
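Cells were dispensed at 400 per well, compounds added by pin tool, plates incubated ≥48 hr at 37 °C, then CellTiter-Glo added for 30 min at room temperature before luminescence reading. Line: DT40 Tdp1-/- complemented with hTDP1; camptothecin omitted.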
TDP1 cell CPT: DT40-hTDP1 cell growth loss with CPT; AID 686979; chicken DT40 Tdp1-/-;hTDP1 cells + 20 nM CPT, ATP luminescence, 48 h; actives 12% (n = 420,000); Potency, µM (top dose mostly 46.2 µM), for the others: at the top dose activity change, negative = growth inhibition, usual class: inhibitors; note: potency is the fitted concentration of half-maximal effect; nearly all actives have a fitted effect of over 55% in size
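Chicken DT40 Tdp1-/- cells stably complemented with human TDP1 were seeded at 400 cells/well in medium containing 20 nM camptothecin, exposed to pin-transferred compounds, and grown at 37 °C for at least 48 hr. Viability was read as ATP luminescence.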
RORg inh: inhibitors of mouse ROR gamma transcriptional activity; P51450; Drosophila S2 Gal4-RORgamma UAS-luciferase reporter, 20 h; Potency, µM (doses to about 53.6 µM), without a hit: top-dose activity change, negative = inhibition, usual class: inhibitors; actives 5.4% (n = 310,000); note: potency is the fitted concentration of half-maximal effect; nearly all actives have a fitted effect of over 60% in size
Target sequence (P51450 whole entry, looked up, the tested form may be a part): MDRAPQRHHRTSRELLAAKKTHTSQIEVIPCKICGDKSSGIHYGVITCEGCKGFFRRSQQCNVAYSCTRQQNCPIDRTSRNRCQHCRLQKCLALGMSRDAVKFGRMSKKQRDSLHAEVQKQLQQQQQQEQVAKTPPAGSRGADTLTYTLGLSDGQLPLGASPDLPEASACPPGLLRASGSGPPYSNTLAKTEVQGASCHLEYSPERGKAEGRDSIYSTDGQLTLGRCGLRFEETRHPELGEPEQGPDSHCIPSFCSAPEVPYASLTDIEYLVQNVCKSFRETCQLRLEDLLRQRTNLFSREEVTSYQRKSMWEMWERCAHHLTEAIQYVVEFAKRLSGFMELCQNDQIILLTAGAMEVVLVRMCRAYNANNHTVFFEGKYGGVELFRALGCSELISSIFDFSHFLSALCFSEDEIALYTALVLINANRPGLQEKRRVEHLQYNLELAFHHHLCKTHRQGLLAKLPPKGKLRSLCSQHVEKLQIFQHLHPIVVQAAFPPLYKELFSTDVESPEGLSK
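Stable Schneider cell line, Gal4 DNA-binding domain fused to ROR gamma, UAS-luciferase. Cmpd 1 hr RT → CuSO4 700 uM final → 20 hr RT → luciferase reagent 10 min → luminescence.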
Gal4-VP16 FLuc: inhibits Gal4-VP16 luciferase reporter, ROR gamma counter-screen. Potency, µM (doses to about 53.6 µM), for inactives: at the highest dose activity, negative = inhibition, hits mostly inhibitors. actives 3.5% (n = 310,000). Drosophila S2 Gal4-VP16 UAS-luciferase, luminescence, 20 h;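 note: Gal4-VP16 expression switched on by copper sulfate through the metallothionein promoter; potency is the fitted concentration of half-maximal effect; nearly all actives have a fitted effect of over 50% in size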
Starred values were filed as active, the others as inactive; [ ] = another dose, or the depositor's remark. Unless noted, calls come from the whole dose curve; as a rule, active = well fitted curve in the direction sought with a large enough effect; inconclusive = small, poorly fitted or top-dose-only effect, or another doubt; inactive = no such curve, though single readings can be large; an effect the other way counts as inactive or inconclusive. Unless noted, % is set by controls: 0 for no effect and ±100 for the full control effect.

CCOc1ccc(Oc2ccc(Cl)cc2NC(=O)Cn2cnc3c2c(=O)n(C)c(=O)n3C)cc1 was read as LDHA block -6.1.
`C[C@@H]1CN([C@@H](C)CO)S(=O)(=O)c2ccc(Br)cc2O[C@H]1CN(C)C(=O)C1CCOCC1` gave LDHA block -14.5, IL-1B inflam inh -4.6, DT40 TDP1 no CPT -2.6% and TDP1 cell CPT 9.3%.
Screening CC(C)N1CCC1(C)C(=O)Nc1ccccc1OC(F)F (stereo not drawn) returned LDHA block -1.2, IL-1B inflam inh 34.5, DT40 TDP1 no CPT inconclusive and TDP1 cell CPT -20.7%.
Screening CCCn1c(=O)c2sc(N3CCCC3)nc2n(CC(=O)Nc2ccc3c(c2)OCO3)c1=O returned LDHA block 1.4.
For CN(C(=O)c1ccc(NC(=O)Cc2ccc([N+](=O)[O-])cc2)cc1)C1CCCC1 the results were LDHA block -6.8, IL-1B inflam inh -22.2, DT40 TDP1 no CPT inconclusive and TDP1 cell CPT 13µM*.
CCCNC(=O)C1CC(=O)N(c2ccc(OCc3ccc(F)cc3)cc2)C1 (stereo not drawn) was read as LDHA block -5.7, IL-1B inflam inh 2.7, DT40 TDP1 no CPT -26.3%, TDP1 cell CPT -24.0%, RORg inh -2.4% and Gal4-VP16 FLuc -3.2%.
`CCOC(=O)c1cnc(Nc2nc3ccccc3o2)nc1CN1CCN(C)CC1` gave LDHA block 11.7, IL-1B inflam inh 89.1, DT40 TDP1 no CPT 13µM*, TDP1 cell CPT 18.4µM*, RORg inh inconclusive and Gal4-VP16 FLuc -1.5%.
Screening COC(=O)/C(C#N)=C/c1c(-c2ccccc2)nc2n1CCS2 returned LDHA block -4.6, IL-1B inflam inh -0.3, DT40 TDP1 no CPT inconclusive, TDP1 cell CPT -20.0%, RORg inh 8.7% and Gal4-VP16 FLuc 8.3%.
`CCN(CC)CC(=O)Nc1cccc(S(=O)(=O)N2CCCC2)c1` gave LDHA block -5.2, IL-1B inflam inh 4.6, DT40 TDP1 no CPT inconclusive, TDP1 cell CPT -26.4%, RORg inh 31.1% and Gal4-VP16 FLuc 3.4%.
CC1(C)Cc2c(sc3ncn4nc(-c5cccc(O)c5)nc4c23)CO1 was read as LDHA block 13.3.
Screening Cc1ccc(NC(=O)Nc2cccnc2)cc1NC(=O)Nc1cccnc1 returned LDHA block 0.9, IL-1B inflam inh -3.7, DT40 TDP1 no CPT 9.2µM*, TDP1 cell CPT 13µM*, RORg inh -20.0% and Gal4-VP16 FLuc -10.9%.
CCOC(=O)N1CCN(C(=O)C[C@@H]2C[C@@]3(C(=O)OC)CC(C)(C)CC=C3N(CCc3ccc(OC)c(OC)c3)C2=O)CC1 was read as LDHA block -1.0, IL-1B inflam inh inconclusive, DT40 TDP1 no CPT 16.4µM* and TDP1 cell CPT inconclusive.
For COc1cccc(C(=O)N(Cc2nc(-c3ccc(C)cc3)no2)C(C)C)c1 the results were LDHA block 3.5, IL-1B inflam inh -1.0, DT40 TDP1 no CPT inconclusive, TDP1 cell CPT 18.4µM*, RORg inh -1.2% and Gal4-VP16 FLuc 0.9%[0.365 µM].
`COC(=O)c1ccc(Cl)c(NS(=O)(=O)c2ccc3c(c2)OCCO3)c1` gave LDHA block 2.5, IL-1B inflam inh 3.5, DT40 TDP1 no CPT 4.11µM*, TDP1 cell CPT 5.17µM*, RORg inh -18.0% and Gal4-VP16 FLuc 15.7%.
`COc1ccc(OCCN2CCC(C(=O)NC(c3ccccc3)c3ccc4ccccc4n3)CC2)cc1` (stereo not drawn) gave LDHA block 1.5, IL-1B inflam inh -80.1*, DT40 TDP1 no CPT inconclusive and TDP1 cell CPT inconclusive.
`COC(=O)C(C)n1nnc2sc(-c3ccccc3)cc2c1=O` (stereo not drawn) gave LDHA block 1.0, IL-1B inflam inh -8.8, DT40 TDP1 no CPT 18.4µM*, TDP1 cell CPT inconclusive, RORg inh -36.8% and Gal4-VP16 FLuc -27.2%.
